Results as given in PubChem BioAssay AID1745850 (National Center for Advancing Translational Sciences (NCATS), 2022).
Among all 2,100 compounds or so, about 260 (12%) were called active. About 58% were inconclusive and are not listed. Calls come from the whole dose curve; as a rule, active = well fitted cell-killing curve with a large enough effect; inconclusive = small, poorly fitted or top-dose-only effect, or effect the other way; inactive = flat fitted curve, though single readings scatter. This is one part of the list.
Potency is the fitted concentration of half-maximal effect.

Assay: Viability Counterscreen for Confirmatory qHTS for Inhibitors of ATXN expression; note: nearly all actives have a fitted effect of over 50% in size
Settings: HEK-293 ATXN2-luc cells viability, CellTiter-Fluor, 24 h; activity change, negative = cytotoxicity: at the top concentration
Source text: PI: Daniel Scoles Ph.D. University of Utah School of Medicine, Salt Lake City, Utah MLPCN Grant: NS073009 Spinocerebellar ataxia type 2 (SCA2) is a multisystem neurodegenerative disease caused by a dominantly acting mutation leading to expansion of a polyQ domain in the ataxin-2 protein (ATXN2). SCA2 patients develop progressive ataxia and later lose function in other neuronal systems. Prominent parkinsonian signs develop in some patients. Like many neurodegenerative disorders, no symptomatic or disease-modifying treatments are known. The primary objective of the proposed research is to identify compounds inhibiting ATXN2 expression and to test them for efficacy in SCA2 mouse models. We have developed a cell-based assay paired with an in vivo mouse model using identical luciferase expression constructs. This approach takes advantage of an ATXN2-luciferase transgene, with the luciferase gene flanked by the upstream and downstream portions of the ATXN2 gene. Here we describe a 5-7 dose quantitative high thoroughput screen (qHTS) for compounds lowering ATXN2 expression. We screened the NIH Molecular Libraries Small Molecule Repository (MLSMR) and NCGC's mechanistically annotated (MIPE) and drug repurposing (NPC) collections of compounds for lowering expression of an ATXN2-luciferase reporter in HEK-293 cells. The assay is a multiplexed cell viability assay to ensure target reduction in the absence of cytotoxicity. Secondary qHTS assays included a CMV-luciferase reporter expressed in HEK-293 cells as well as a biochemical assay using recombinant luciferase to detect inhibitors of the reporter enzyme. Compounds that inhibit ATXN2 expression but is not cytotoxic were selected for confirmatory and secondary screens.
PROTOCOL TABLE (as described by Inglese J, Shamu CE and Guy RK. 2007) SEQUENCE No. (e.g., 1, 2, 3, etc.); […] (e.g., Cells, Incubation, Reagent, etc.); VALUE; DESCRIPTION. 1; Cells; 4 uL; white, solid bottom, 1536-well Greiner assay plate. 2; Incubation; 2 hr; 37 degree C in 5% humidified CO2. 3; Compounds; 23 nL; Kalypsis pintool (Wako USA) equipped with a 1536-well pin head. 4; Incubation; 24 hr; 37 degree C in 5% humidified CO2. 5; Reagent; 1 uL; Gly-Phe-7-Amino-4-trifluoromethylcoumarin. 6; Incubation; 30 min; 37 degree C in 5% humidified CO2. 7; Detection; Fluorescence; ViewLux plate reader (PerkinElmer). 8; Reagent; 3 uL; SteadyGlo luciferase solution (Promega). 9; Incubation; 5 min; room temperature. 10; Detection; Luminescence; ViewLux plate reader (PerkinElmer). NOTES (numbers refer to Sequence numbers above) 1. S2 cells expressing ATXN2-luciferase reporter were suspended in phenol-red free DMEM and dispensed in assay plates using a Multidrop Combi dispenser (Thermo Fisher Scientific). Wells containing medium only were plated on each plate, and values were used to normalize (100% inhibition) in the luciferase and CellTiter-Fluor assays. 2. Assay plates were incubated. Evaporation was prevented by covering assay plates with metal lids containing holes to allow gas diffusion. 3. Compounds were added in a dose response manner with the final concentrations of 57, 11.4, 2.28, 0.46, 0.091, 0.018, 0.0037 uM. Vehicle-only plates, with DMSO being pin-transferred to columns 5-48, were inserted uniformly at the beginning and the end of each library to monitor and record any shifts in assay performance. 5. 125 uM Gly-Phe-7-Amino-4-trifluoromethylcoumarin (MP Biomedicals) working concentration was used at a final concentration of 25 uM. 7. To assess cell viability; the assay plates were read using the ViewLux high-throughput CCD imager (PerkinElmer), wherein single end-point fluorescence measurement was acquired (excitation 405/10; emission 540/25 nm). 8. Detection reagent SteadyGlo Luciferase (Promega) was added to the assay plate. 10. Luminescence is then measured on the ViewLux imager equipped with a clear emission filter using a 2 sec exposure. […]
In the case of `Cc1cc(Oc2ccc(Cl)cc2)nc(-c2ccccn2)n1`, the “activity change, negative = cytotoxicity” value is reported as -12.9% [at 57.5 µM] (inactive).
With `COc1cc(C#Cc2c(-c3cncn3C)n(C)c3ccc(-c4cnc(OC)nc4)cc23)cc(OC)c1` the “activity change, negative = cytotoxicity” value was -4.58% (inactive).
In the case of `N#CCc1nc2ccccc2c(=O)[nH]1`, the “activity change, negative = cytotoxicity” value is reported as -3.15% [at 57.5 µM] (inactive).
With `Cc1cccc(/C=N/NC(=O)c2c(-c3ccccc3)noc2C)c1O` the “activity change, negative = cytotoxicity” value was -17.6% (inactive).
With `COc1ccc(N(CC(=O)N2CCN(c3ccc(Cl)cc3)CC2)S(=O)(=O)c2c(C)n[nH]c2C)cc1` the “activity change, negative = cytotoxicity” value was -23.7% (inactive).
With `Cc1ccc2[nH]c(O)c(N=NC(=O)C3CC3c3ccccc3)c2c1Br` (configuration not stated) the “activity change, negative = cytotoxicity” value was -17.7% (inactive).
In the case of `COc1ccccc1NS(=O)(=O)c1cccc(C(=O)N/N=C/c2ccc([N+](=O)[O-])o2)c1`, the Potency is reported as 15.8 µM (active).
In the case of `O=C(CN1C(=O)c2ccccc2S1(=O)=O)Nc1ncc(Cl)cc1Cl`, the “activity change, negative = cytotoxicity” value is reported as 0.426% (inactive).
With `CCc1nc2c(OCCOc3ccc(F)cc3)cccn2c1N(C)C(=O)c1ccco1` the “activity change, negative = cytotoxicity” value was -9.27% [at 57.5 µM] (inactive).
With `O=C(N/N=C/c1cc(Br)cc(Br)c1O)c1cccc(N2CCCC2=O)c1` the “activity change, negative = cytotoxicity” value was 14.3% (inactive).
For `COc1ccc(Cc2nnc(N/N=C/c3ccccc3O)[nH]c2=O)cc1OC`, the Potency was 4.47 µM (active).
With `Cn1c(=O)c2c(nc(SCCN3CCOCC3)n2Cc2cccc3ccccc23)n(C)c1=O` the “activity change, negative = cytotoxicity” value was -9.68% (inactive).
In the case of `COc1ccc(CCCNC(=O)C2Cc3c(-c4cccc(NC(C)=O)c4)ccnc3O2)cc1` (configuration not stated), the “activity change, negative = cytotoxicity” value is reported as -26.2% (inactive).
For `CCC(C)(C)c1ccc(Oc2ccc(N)cc2)cc1`, the “activity change, negative = cytotoxicity” value was -9.83% [at 57.5 µM] (inactive).
With `O=C1c2cccc3c([N+](=O)[O-])ccc(c23)C(=O)N1c1ccc(Cl)cn1` the “activity change, negative = cytotoxicity” value was -7.3% [at 57.5 µM] (inactive).
In the case of `CC(NC(=O)Nc1cccc([N+](=O)[O-])c1)c1ccc2c(c1)OCO2` (configuration not stated), the “activity change, negative = cytotoxicity” value is reported as -13.6% (inactive).
For `CCn1cc(C(=O)NCc2cccc(F)c2)c(=O)c2cc(F)c(N3CCN(C(=O)c4ccco4)CC3)cc21`, the Potency was 22.4 µM (active).
With `NC1=NC[C@H](Cc2ccccc2)N1CCCCC1CCCCC1` the “activity change, negative = cytotoxicity” value was -14.5% (inactive).
For `O=C1C(Cl)=C(N2CCC(C(=O)O)CC2)C(=O)c2ccccc21`, the “activity change, negative = cytotoxicity” value was -25% [at 57.5 µM] (inactive).
With `Nc1nc(NCCCN2CCOCC2)nc(Nc2ccccc2F)c1[N+](=O)[O-]` the “activity change, negative = cytotoxicity” value was -10.7% [at 57.5 µM] (inactive).
For `NC(=O)c1cccc(Nc2nc(C(N)Cc3ccc(C(F)(F)F)cc3)cs2)n1` (configuration not stated), the “activity change, negative = cytotoxicity” value was -3.62% (inactive).
With `COc1ccc(Oc2c(Cl)cnn(-c3ccccc3)c2=O)cc1` the Potency was 3.16 µM (active).
For `CC(C)(C)c1ccc(Oc2ccc(N)cn2)cc1`, the “activity change, negative = cytotoxicity” value was -2.49% [at 57.5 µM] (inactive).
In the case of `Cc1cc(C)cc(NC(=O)CCC(=O)Nc2cc(C)on2)c1`, the “activity change, negative = cytotoxicity” value is reported as -6.58% (inactive).
In the case of `COc1ccccc1CNc1nc(NC(C)C)nc2cc(-c3ccccc3)sc12`, the Potency is reported as 28.2 µM (active).
For `COc1cc(-c2ccc3sc(-c4ccsc4)c(C#CCO)c3c2)cc(OC)c1OC`, the Potency was 22.4 µM (active).
In the case of `CCOC(=O)C(C(C)=O)c1c(Br)c(O)c(O)c2c(C(=O)c3ccc(C)cc3)coc12` (configuration not stated), the Potency is reported as 15.8 µM (active).
